Assay outcomes (PubChem BioAssay)
A selection: hits, their analogues and other compounds. The true share with any hit is near 2.3%.
Mcl1 Bid PPI – Mcl-1/Bid interaction inhibition | Q07820 | TR-FRET Mcl-1/Bid-Dy647 peptide binding, 1536-well | inhibition, % at 21.7 µM | actives 0.97% (n = 220,000);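 active = compounds that cut the binding signal by more than half at the single screening dose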;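 note: His-tagged Mcl-1 with europium anti-His antibody binding Bid BH3 peptide; 0% = Mcl-1 plus peptide wells and 100% = peptide-only wells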
Target sequence (Q07820 whole entry, looked up): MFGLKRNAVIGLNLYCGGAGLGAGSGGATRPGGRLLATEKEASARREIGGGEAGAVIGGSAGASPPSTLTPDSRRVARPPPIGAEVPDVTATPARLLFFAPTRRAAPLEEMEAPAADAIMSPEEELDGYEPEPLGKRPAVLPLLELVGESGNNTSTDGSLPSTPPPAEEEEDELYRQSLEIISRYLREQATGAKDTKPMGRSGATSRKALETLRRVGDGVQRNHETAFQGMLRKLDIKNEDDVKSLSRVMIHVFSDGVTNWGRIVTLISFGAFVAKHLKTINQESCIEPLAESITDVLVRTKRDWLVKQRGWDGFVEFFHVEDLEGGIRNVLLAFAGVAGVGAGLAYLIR
GLD-1 RNA inh – GLD-1-TGE RNA interaction inhibition (C. elegans) | Q17339 | purified GLD-1 + fluorescein TGE RNA, fluorescence polarization | inhibition, % at 5.96 µM | actives 0.44% (n = 320,000) | AID 2280;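 active = percent inhibition above a per-plate cutoff, the plate mean of test compounds plus 3 SD, cut at about 30% in these data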;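 note: 0% = DMSO wells with GLD-1 and probe and 100% = wells lacking GLD-1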
MCL1-BIM inh – inhibitors of human MCL1 binding to BIM-BH3 peptide. GST-MCL1 / FITC-Bim-BH3 fluorescence polarization. inhibition, % at 10.9 µM. actives 0.68% (n = 320,000). AID 2057;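 active = inhibition above the mean inhibition of all tested compounds plus 3 SD, set per campaign, cut at about 40% in these data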;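 note: 0% = DMSO wells and 100% = unlabeled Bim-BH3 peptide control; higher means more loss of mP so more displacement of Bim peptide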
Bim-Mcl-1 – inhibitors of Bim-Mcl-1 interaction, human; Q07820; Bead-based flow cytometry, Bim peptide-Mcl-1 binding; inhibition, % at 10 µM; actives 0.1% (n = 190,000); AID 1009; in the data active = inhibition above about 40%;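 note: 0% = no compound tracer wells and 100% = peptide blocker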
Bcl-xL primary – Bcl-xL (human) inhibition | actives 0.7% (n = 320,000) | Q07817 | inhibition, % at 10.9 µM | GST-Bcl-xL / FITC-Bim BH3 peptide fluorescence polarization | AID 2129;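 active = inhibition above the mean of all tested compounds plus 3 SD, cutoff set per campaign, cut at about 30% in these data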;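 note: 0% = DMSO wells and 100% = unlabeled Bim-BH3 peptide competitor; inhibitors lower millipolarization by displacing the labeled peptide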
Target sequence (Q07817 whole entry, looked up): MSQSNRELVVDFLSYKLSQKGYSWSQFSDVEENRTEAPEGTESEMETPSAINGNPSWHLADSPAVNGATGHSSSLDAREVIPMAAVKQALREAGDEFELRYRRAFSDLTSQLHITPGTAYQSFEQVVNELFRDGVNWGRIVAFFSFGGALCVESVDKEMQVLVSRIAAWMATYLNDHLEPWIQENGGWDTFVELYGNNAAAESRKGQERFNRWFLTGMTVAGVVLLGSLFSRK
Mcl1 Noxa PPI – disrupts binding of human Mcl-1 to Noxa peptide | actives 1.5% (n = 220,000) | Q07820 | TR-FRET Mcl-1/Noxa peptide binding, 2 h | inhibition, % at 21.7 µM;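 active = compounds that cut the protein-peptide binding signal by more than 50% relative to plate controls in a single-dose test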;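 note: His-tagged Mcl-1 with rhodamine Noxa BH3 peptide and terbium anti-His antibody; 0% = Mcl-1 plus Noxa peptide wells and 100% = peptide-only wells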
Active calls of the source: *; x = no result shown.

SMILES	Mcl1 Bid PPI	GLD-1 RNA inh	MCL1-BIM inh	Bim-Mcl-1	Bcl-xL primary	Mcl1 Noxa PPI
O=C(OCCN1C(=O)c2cccc3c(N4CCOCC4)ccc(c23)C1=O)c1ccccc1Cl	-11.8	19.2	-8.9	2.0	25.1	-144.9
CN(C)CCNC(=O)C(=O)NCC(c1ccc2c(c1)OCO2)N1CCN(c2ccc(F)cc2)CC1 (centres undefined)	x	-8.7	3.4	x	3.2	x
CCc1nnc(NC(=O)c2ccc(-c3ccccc3Cl)o2)s1	52.8*	9.4	5.0	1.0	2.3	19.8
CCOC(=O)c1nnc(-c2ccc(C)cc2)nc1Sc1ccc(Cl)cc1	54.9*	-6.7	7.6	1.0	2.0	-9.4
Cc1cccc(NC(=O)CN2C(=O)S/C(=C\c3ccc(O)c([N+](=O)[O-])c3)C2=O)c1	-43.0	-5.3	0.4	1.0	10.6	21.2
COc1ccc2c(c1)SCCC2=O	-2.0	1.4	-12.1	-2.0	-1.8	11.6
O=C(c1ccccc1NS(=O)(=O)c1ccc(Cl)cc1)N1CCc2ccccc21	11.4	-3.7	1.9	-6.0	1.6	8.2
COc1ccc(-c2nn(CCC#N)cc2C(=O)Nc2ccccn2)cc1OC	x	-4.4	6.7	x	0.7	x
CCOC(=O)N1CCc2c(sc3c2C(=O)NC(c2ccccc2)N3)C1 (centres undefined)	-68.0	6.3	25.2	-2.0	27.7	19.3
COc1ccc(NC(=O)COc2ncnc3ccccc23)cc1S(=O)(=O)N1CCOCC1	-18.2	4.0	0.3	41.0*	-4.2	-10.8
COc1ccc(S(=O)(=O)N2CCOCC2)cc1NC(=O)COc1ncnc2ccccc12	-0.1	3.5	-4.7	0.0	2.0	4.1
Nc1ccc(NS(=O)(=O)c2ccccc2)cc1	-40.6	-8.8	12.9	0.0	1.6	16.0
O=[N+]([O-])c1ccccc1/C=C/C=N/n1c(-c2cc(-c3ccccc3)n[nH]2)n[nH]c1=S	-32.6	1.7	-22.5	x	-28.9	57.8*
COc1ccc(C(=O)NC(=S)Nc2ccc(S(=O)(=O)Nc3cc(OC)ncn3)cc2)cc1	x	-3.8	16.5	x	3.7	x
O=C(c1cccc(C(=O)N2CCN(c3ncccn3)CC2)c1)N1CCN(c2ncccn2)CC1	-9.6	3.7	3.4	-6.0	0.3	-15.1
COc1ccc(/C=C2/C(=O)N(c3nc4ccccc4s3)N=C2CSc2ccc(Cl)cc2)cc1	51.2*	1.1	-2.6	1.0	1.0	91.0*
CC1CCCCC1NC(=O)CSc1nnc(-c2ccco2)n1C (centres undefined)	x	4.1	5.6	x	3.7	x
COCOc1ccc(C=O)cc1OCOC	x	3.3	9.6	x	1.5	x
CC1(C)CC2CC(C)(CN2C(=O)COC(=O)c2cncc(Br)c2)C1 (centres undefined)	x	10.7	-0.9	x	9.7	x
CCOc1ccc2c(c1)C(=O)c1cc(OCC(=O)O)ccc1-2	-11.8	0.9	0.2	x	4.2	0.7
CN(C)C(=O)CS(=O)(=O)c1ccc(Cl)cc1	65.6*	3.9	-4.3	x	2.4	43.7
CCOC(=O)c1c(NC(=O)COC(=O)Cn2c(C)nc3ccccc32)sc2c1CCCC2	55.9*	0.4	-3.6	-149.0	1.1	2.8
O=C1/C(=C\c2ccccn2)SC(=S)N1c1ccc(S(=O)(=O)Nc2nccs2)cc1	-76.7	-1.5	11.3	x	8.5	82.2*
CN(c1ccccc1)c1ccc(/C=C(\CCC(=O)O)c2nc3ccccc3s2)cc1[N+](=O)[O-]	-40.9	-1.6	22.3	-1.0	21.4	100.0*
CCC(CC)C(=O)Oc1c(Sc2ccccc2[N+](=O)[O-])c(C)nn1C(C)(C)C	91.2*	-0.3	7.0	-3.0	3.8	-6.8
SMILES	Mcl1 Bid PPI	GLD-1 RNA inh	MCL1-BIM inh	Bim-Mcl-1	Bcl-xL primary	Mcl1 Noxa PPI
O=C(Nc1ccc(N2CCOCC2)cc1)c1ccc2nc(-c3ccco3)c(-c3ccco3)nc2c1	-11.7	4.2	4.1	1.0	0.2	32.6
O=C(CC1C(=O)NCCN1C(=O)Nc1ccc(F)cc1)Nc1ccc(F)cc1 (centres undefined)	-10.1	-0.1	-1.9	x	0.2	10.7
CC(=O)NCCc1c[nH]c2ccc(O)cc12	x	0.7	-2.8	x	3.8	x
O=C1CCC(C(=O)OC(C(=O)Nc2ccc([N+](=O)[O-])cc2Br)c2ccccc2)=NN1 (centres undefined)	x	-1.2	0.9	x	4.4	x
COc1ccc(Cn2nnnc2C(c2ccc(N(C)C)cc2)N2CCC(C(N)=O)CC2)cc1 (centres undefined)	-42.4	-6.2	13.8	0.0	4.9	53.6*
O=c1nc(/C=C/c2cc([N+](=O)[O-])ccc2Cl)cc(C(F)(F)F)[nH]1	2.1	-1.4	7.8	2.0	7.7	13.2
COC(=O)c1nn(-c2ccccc2)c(=O)cc1Sc1ccc(Cl)cc1	-3.9	3.2	6.8	-4.0	5.4	-21.1
Cn1cc(/C=C/c2cc[n+](C)cc2)c2cc(Cl)ccc21	x	51.8*	-14.6	x	14.9	x
O=C(COC(=O)c1c2c(nc3ccccc13)CCN(Cc1ccccc1)C2)Nc1c(F)cccc1F	9.6	38.8*	40.8*	-3.0	34.4*	-1.9
O=C(O)CCC(CNS(=O)(=O)c1ccccc1)C(F)(F)F (centres undefined)	-0.1	-3.6	4.4	2.0	2.2	69.7*
CCOc1ccc2[nH]c(SCC(=O)OC)c([N+](=O)[O-])c2c1	-1.4	30.1	36.5	5.0	38.7*	17.8
COC(=O)c1ccc(/C=N/NC(=O)c2ccc3nc[nH]c3c2)cc1	x	-5.4	7.1	x	9.3	x
COc1cc(C(=O)OCn2nnc3ccccc3c2=O)cc(OC)c1OC	62.2*	3.1	5.9	0.0	6.1	14.9
O=C1c2cccc3c(N4CCCCC4)ccc(c23)C(=O)N1c1cccc(O)c1	-28.6	7.8	-0.2	3.0	34.0*	-20.6
CN(CCc1ccccn1)C(=O)CCC1CCCN(C(=O)NC2CCCCC2)C1 (centres undefined)	-32.1	-2.5	-6.0	57.0*	1.3	-0.6
C=CCOc1ccc(Br)cc1CNCCCN1CCOCC1	33.1	0.1	6.9	-3.0	1.9	57.0*
Cc1cc(OCC(=O)Nc2ccc(CN3CCOCC3)cc2)c2c(C)c(C)c(=O)oc2c1	x	-7.5	-5.3	x	5.2	x
Cc1nc2sccn2c1-c1nc(-c2cc3ccccc3o2)cs1	50.0	1.3	0.4	6.0	2.5	53.8*
Cc1ccc(S(=O)(=O)C(C#N)c2nc3ccccc3nc2N2CCN(C)CC2)cc1 (centres undefined)	-9.9	4.7	9.2	-5.0	8.1	13.5
CC1CCN(c2nc3ccccn3c(=O)c2C=O)CC1	-49.2	2.5	1.7	-3.0	6.3	-6.3
CCOC(=O)COc1cc2oc(=O)cc(C)c2cc1[N+](=O)[O-]	-22.6	9.0	13.5	0.0	13.5	2.9
O=C(O)c1cc(-c2ccco2)nn1-c1ccc(Cl)cc1	-12.9	x	x	-2.0	x	80.8*
COc1ccc2nc(C)cc(SCC(=O)N/N=C/c3ccc(O)c(O)c3)c2c1	-32.4	-3.6	26.6	16.0	-5.3	54.2*
